The assay has as its target Glucose transporter (Leishmania mexicana) (UniProt O61059). The assay is described as follows: ST_JUDE_LEISH: Cytotoxicity at 2uM final concentration against transgenic Leishmania Mexicana promastigotes LmGT2 that are glucose transport deficient and complemented with the L. Mexicana glucose transporter 2. Activity is measured by DNA content using SYBR green in vitro. Type of assay: functional.
As a reminder, the inhibition is the relative decrease from the control value, in per cent. As for `CC(C)NCc1cccc(-c2ccc(NS(=O)(=O)c3cccc4cccnc34)cc2)c1`, the inhibition is -2.82%. In the case of `CS(=O)(=O)c1ccc(-c2cnc(N)c(-c3cccc(O)c3)c2)cc1` it was 6.07%. In the case of `O=C(Nc1nc(-c2ccccn2)cs1)c1ccc(S(=O)(=O)N2CCc3ccccc32)cc1` it was 2.63%. For `O=C(CCCCCNC(=O)c1ccc(O)c(-c2ccc(Cl)c(Cl)c2)c1)NCCc1ccc(Cl)c(Cl)c1` the value was 0.33%. As to `Nc1nc(N)c2c(ccc3c2ccn3Cc2ccc3c(c2)OCO3)n1`, the inhibition was determined as 93.7%. In the case of `CCCC1N=C(N)N=C(N)N1c1ccc(C)c(C)c1` (centres undefined) it was -2.79%. In the case of `Cc1ccccc1C1CCN(c2ccc(C(=O)NC3CC3)cn2)CC1` it was 0.57%; in that of `COc1ccc(CNC(=N)Nc2nc(-c3ccc(OCCCn4ccnc4)cc3)cs2)cc1`, 2.73%. In the case of `CN1CCN(c2cc3c(cc2Cl)CCN3C(=O)Nc2ccc(NC(=O)c3ccc(C(F)(F)F)cc3)cc2)CC1` it was 1.98%; in that of `C=Cc1c(C2CCN(CCCCNC(=O)c3ccc(-c4ccc(C#N)cc4)cc3)CC2)ccc2c1CCCC2`, 1.54%. For the molecule `Cc1cc(C(F)(F)F)n2nc(C(=O)N(C)Cc3cncn3Cc3ccc(F)cc3)cc2n1`, the inhibition was found to be 1.49%. With `Cc1cccc2nc(-c3cccc(-c4ccc(NC(=O)C(C)CN5CCN(C)CC5)cc4)c3)[nH]c12` (centres undefined), the inhibition was 3.85%. For `COc1ccc2ccccc2c1C=NN=c1cc[nH]c2ccc(F)cc12`, the inhibition came out at 7.98%. For `OCCN1CCN(c2ccc(Nc3ccnc4cc5ccccc5cc34)cc2)CC1` the value was 21.7%; for `O=C(NCCCCN1CCN(CC=Cc2ccccc2)CC1)c1ccc(NC(=O)c2cc(Cl)cc(Cl)c2)cc1`, -0.79%; for `O=C(/C=C/c1ccc(Cl)cc1)NCCCCCN1CCCN(C(=O)Nc2cccc(Cl)c2)CC1`, -1.25%. For `O=S(=O)(c1c(Cl)cc(Cl)cc1Cl)N1CCCCC(c2ccc(F)c(F)c2)=N1` the value was 1.47%.

Turning to `Cc1cc(N)nc2ccc(-c3ccc(CN)cc3)cc12`, the inhibition is 4.15%. For `N=C(N)NN=Cc1ccc2ccc3ccccc3c2c1` the value was 4.14%. In the case of `C#Cc1cccc(NC(=O)[C@H](CC2CCCCC2)Nc2ccc(C#N)c3ccccc23)c1` it was 1.87%; in that of `Cc1cc(OCCCN2CCC(NS(=O)(=O)c3ccc(C(F)(F)F)cc3)CC2)c2ccccc2n1`, 0.63%. For `Clc1cccc(CNc2nc(NCCc3c[nH]cn3)nc(NC3CCCCC3)n2)c1`, the inhibition stood at 2.21%. For `CCc1c[nH]c2c(N3CCCC3=O)cc(C(=O)N[C@@H](Cc3ccccc3)[C@H](O)CNC(C)(C)c3cccc(OC)c3)cc12` the value was 1.9%. For `CN(C)c1ccc(-c2ccc(C(=O)NC3CCN(Cc4ccc(C(C)(C)C)cc4)CC3)s2)cc1`, the inhibition is -2.12%.

The values above are taken from ChEMBL document CHEMBL3433997, “St. Jude Leishmania screening dataset” (2016).
